From PubChem BioAssay AID720567 (Broad Institute, 2013)
Results with a measured potency or affinity are listed apart. Values without a mark were called inactive. The rule behind the calls is not given here.

test: toxicity toward HEK293 cells – cell-based, dry powder samples, cytotoxicity control, dose response (AID 720567); conditions: plate reader; series mostly up to 15 µM; activity change, negative = cytotoxicity: at the top concentration

Row | SMILES | activity change, negative = cytotoxicity
1 | CC(=O)N[C@H]1[C@@H](O[C@@H]2OC(C[C@@H](O)C3O[C@@H](n4ccc(=O)[nH]c4=O)[C@H](O)[C@@H]3O)[C@H](O)[C@H](O)[C@H]2NC(=O)/C=C/CCCCCCCCCCC(C)C)O[C@H](CO)[C@@H](O)[C@@H]1O (stereo partly drawn) | 67.2% [at 3.8 µM]
2 | COc1ccc(CSc2nnc(-c3ccccc3)o2)cc1 | 49.6%
3 | c1ccc(CSc2nnc(-c3ccccc3)o2)cc1 | 9.89%
